Assay results from paper PMC5913336, “True equilibrium measurement of transcription factor-DNA binding affinities using automated polarization microscopy”.

These sequences were tested against T1, Slp1-FL (Drosophila melanogaster, UniProt P32030) (assay: FP; 33 mM phosphate pH 7.0, 90 mM NaCl, 0.01% Tween 20, 0.1 mM DTT, 0.5% agarose; room temperature). Conditions: tags: N-GST (pGEX-6P-1, kept); dsDNA, one strand shown.
T1 sequence: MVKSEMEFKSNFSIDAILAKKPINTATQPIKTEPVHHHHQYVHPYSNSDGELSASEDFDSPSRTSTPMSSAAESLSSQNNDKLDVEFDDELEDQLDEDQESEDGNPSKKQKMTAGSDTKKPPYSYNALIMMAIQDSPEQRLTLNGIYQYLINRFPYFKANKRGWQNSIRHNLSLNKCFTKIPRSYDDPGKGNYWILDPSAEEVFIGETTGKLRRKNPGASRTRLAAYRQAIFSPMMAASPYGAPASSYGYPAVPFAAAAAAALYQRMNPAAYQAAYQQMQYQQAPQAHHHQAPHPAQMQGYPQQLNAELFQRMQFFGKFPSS
In the case of ACGCGTTTACACTTA, the binding signal is reported as 14.2 Kd / Kd of best base at the position.
ACGTGTTAACACTTA was tested, and the binding signal was 14 Kd / Kd of best base at the position.
With ACGTGTCTACACTTA the binding signal was 22.3 Kd / Kd of best base at the position.
In the case of ACGTGTTTACACTTT, the binding signal is reported as 1.35 Kd / Kd of best base at the position.
ACGTGTGTACACTTA was tested, and the binding signal was 7.74 Kd / Kd of best base at the position.
In the case of ACGTGTTTGCACTTA, the binding signal is reported as 23.1 Kd / Kd of best base at the position.
For ACGTGTTCACACTTA, the binding signal was 37.4 Kd / Kd of best base at the position.
For GCGTGTTTACACTTA, the binding signal was 1.21 Kd / Kd of best base at the position.
For ACGTGTTTACACTGA, the binding signal was 1.18 Kd / Kd of best base at the position.
ATGTGTTTACACTTA was tested, and the binding signal was 1.95 Kd / Kd of best base at the position.
For ACGTGCTTACACTTA, the binding signal was 16.8 Kd / Kd of best base at the position.
In the case of ACGTGTTTACACTCA, the binding signal is reported as 3.73 Kd / Kd of best base at the position.
ACTTGTTTACACTTA was tested, and the binding signal was 1.09 Kd / Kd of best base at the position.
For ACGTGGTTACACTTA, the binding signal was 14.4 Kd / Kd of best base at the position.
With ACGTGTTTAGACTTA the binding signal was 19.7 Kd / Kd of best base at the position.
ACGTGTTGACACTTA was tested, and the binding signal was 5.44 Kd / Kd of best base at the position.
For ACGTGTTTACAGTTA, the binding signal was 2.11 Kd / Kd of best base at the position.
For ACGTGTTTACACTTG, the binding signal was 1.73 Kd / Kd of best base at the position.
For ACATGTTTACACTTA, the binding signal was 1.13 Kd / Kd of best base at the position.
With ACGAGTTTACACTTA the binding signal was 30.1 Kd / Kd of best base at the position.
With ACGTGTTTACAATTA the binding signal was 2.79 Kd / Kd of best base at the position.
For ACGTGTTTACACCTA, the binding signal was 2.68 Kd / Kd of best base at the position.
With AAGTGTTTACACTTA the binding signal was 8.32 Kd / Kd of best base at the position.
ACGTGTTTACCCTTA was tested, and the binding signal was 2.19 Kd / Kd of best base at the position.
With ACGTGTTTACACGTA the binding signal was 2.9 Kd / Kd of best base at the position.
For ACGTGTTTACGCTTA, the binding signal was 1.83 Kd / Kd of best base at the position.
With ACCTGTTTACACTTA the binding signal was 3.03 Kd / Kd of best base at the position.
Sequence ACGTGTTTACACTTA has a Kd of ~17 nM.
For ACGTGTATACACTTA, the binding signal was 19.4 Kd / Kd of best base at the position.
ACGTGTTTATACTTA was tested, and the binding signal was 2.63 Kd / Kd of best base at the position.
CCGTGTTTACACTTA was tested, and the binding signal was 1.25 Kd / Kd of best base at the position.
With AGGTGTTTACACTTA the binding signal was 1.71 Kd / Kd of best base at the position.
In the case of ACGTGTTTACACTTC, the binding signal is reported as 1.33 Kd / Kd of best base at the position.
In the case of ACGTGTTTACATTTA, the binding signal is reported as 1.28 Kd / Kd of best base at the position.
For ACGTGTTTACACATA, the binding signal was 9.38 Kd / Kd of best base at the position.
For ACGTATTTACACTTA, the binding signal was 3.26 Kd / Kd of best base at the position.
In the case of ACGGGTTTACACTTA, the binding signal is reported as 20.1 Kd / Kd of best base at the position.
For ACGTCTTTACACTTA, the binding signal was 68.8 Kd / Kd of best base at the position.
ACGTGATTACACTTA was tested, and the binding signal was 19 Kd / Kd of best base at the position.
